Consider 34 molecules from PubChem BioAssay AID720709 (National Center for Advancing Translational Sciences (NCATS), 2013).

Structures are written as SMILES. In all, about 360,000 compounds went through this assay and about 520 (0.14%) were called active. About 3% were inconclusive and are not listed. The sample holds actives, similar compounds and a random draw of the others, so the mix is not that of the screen. A number with no mark means an inactive call. The call rests on the fitted dose curve; in most records, active means well fitted inhibition curve with a large enough effect; inconclusive means small, poorly fitted or top-dose-only effect; inactive means no such curve, though single readings can be large or run the other way.
Potency means the concentration at half of the fitted maximal effect.

The target in the test is Rap guanine nucleotide exchange factor 3 (Homo sapiens) (UniProt O95398). In words: qHTS for Antagonist of cAMP-regulated guanine nucleotide exchange factor 3 (EPAC1): primary screen. Further: nearly all actives have a fitted effect of over 50% in size.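 On activity change, negative = inhibition: plate controls were vehicle for no effect and positive control for full effect.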 To be noted: EPAC1 GEF assay, Rap1b-BODIPY-GDP exchange fluorescence; series mostly up to 115 µM; activity change, negative = inhibition: at the top concentration. The text has this: In multi-cellular eukaryotic organisms, the effects of cAMP are transduced by two ubiquitously-expressed intracellular cAMP receptors, the classic protein kinase A/cAMP-dependent protein kinase (PKA/cAPK) and the more recently discovered exchange protein directly activated by cAMP/cAMP-regulated guanine nucleotide exchange factor (EPAC/cAMP-GEF). Both PKA and EPAC are ubiquitously expressed in all tissues, and an increase in intracellular cAMP levels will lead to the activation of both PKA and EPAC. Therefore, careful dissections of the individual role and relative contribution of EPAC and PKA within the overall cAMP signaling in various model systems are critical for further elucidating the mechanism of cAMP signaling. To date no EPAC-specific antagonists and agonist, as well as isoform-specific agonists have been reported, and developing EPAC-specific pharmacological probes to determine the physiological functions that EPAC play in the overall cAMP-mediated signaling remains a major challenge within the research field. Furthermore, identified regulators of EPAC may lead to new mechanism-based therapeutic strategies specifically targeting the EPAC / cAMP-signaling components as EPAC has been implicated to play important roles in major human pathological conditions such as diabetes, heart disease, and cancer. This qHTS will be used to screen the Molecular Libraries Small Molecule Repository (MLSMR) as a concentration-titration series using the NCGC unique quantitative screening (qHTS) platform to find inhibitors for EPAC1. In addition, this assay will also be used as a counterscreen for the EPAC2 qHTS. This fluorescent based assay is developed and validated for EPAC1 that measures exchange using EPAC effector Rap1 complex with BODIPY-GDP, a GDP analog with a tethered fluorophores. Inhibitors are identified by monitoring the change in fluorescence signal as the exchanged free BODIPY-GDP has a reduced fluorescence compared to Rap1-bound BODIPY-GDP. Decrease in signal (inhibition) is the desired outcome for the EPAC1 antagonist while no activity in this assay is desired for the EPAC2 antagonist counterscreen. de Rooij, J., Zwartkruis, F. J., Verheijen, M. H., Cool, R. H., Nijman, S. M., Wittinghofer, A., and Bos, J.L. (1998) Nature 396, 474-477 [2] Kawasaki, H., Springett, G. M., Mochizuki, N., Toki, S., Nakaya, M., Matsuda, M., Housman, D. E., and Graybiel, A. M. (1998) Science 282, 2275-2279 NIH Chemical Genomics Center [NCGC] NIH Molecular Libraries Probe Centers Network [MLPCN] MLPCN Grant: NS066510 Assay Submitter (PI): Xiaodong Cheng, The University of Texas, Medical Branch
Sequence of Rap guanine nucleotide exchange factor 3 (Homo sapiens) (O95398 whole entry, looked up): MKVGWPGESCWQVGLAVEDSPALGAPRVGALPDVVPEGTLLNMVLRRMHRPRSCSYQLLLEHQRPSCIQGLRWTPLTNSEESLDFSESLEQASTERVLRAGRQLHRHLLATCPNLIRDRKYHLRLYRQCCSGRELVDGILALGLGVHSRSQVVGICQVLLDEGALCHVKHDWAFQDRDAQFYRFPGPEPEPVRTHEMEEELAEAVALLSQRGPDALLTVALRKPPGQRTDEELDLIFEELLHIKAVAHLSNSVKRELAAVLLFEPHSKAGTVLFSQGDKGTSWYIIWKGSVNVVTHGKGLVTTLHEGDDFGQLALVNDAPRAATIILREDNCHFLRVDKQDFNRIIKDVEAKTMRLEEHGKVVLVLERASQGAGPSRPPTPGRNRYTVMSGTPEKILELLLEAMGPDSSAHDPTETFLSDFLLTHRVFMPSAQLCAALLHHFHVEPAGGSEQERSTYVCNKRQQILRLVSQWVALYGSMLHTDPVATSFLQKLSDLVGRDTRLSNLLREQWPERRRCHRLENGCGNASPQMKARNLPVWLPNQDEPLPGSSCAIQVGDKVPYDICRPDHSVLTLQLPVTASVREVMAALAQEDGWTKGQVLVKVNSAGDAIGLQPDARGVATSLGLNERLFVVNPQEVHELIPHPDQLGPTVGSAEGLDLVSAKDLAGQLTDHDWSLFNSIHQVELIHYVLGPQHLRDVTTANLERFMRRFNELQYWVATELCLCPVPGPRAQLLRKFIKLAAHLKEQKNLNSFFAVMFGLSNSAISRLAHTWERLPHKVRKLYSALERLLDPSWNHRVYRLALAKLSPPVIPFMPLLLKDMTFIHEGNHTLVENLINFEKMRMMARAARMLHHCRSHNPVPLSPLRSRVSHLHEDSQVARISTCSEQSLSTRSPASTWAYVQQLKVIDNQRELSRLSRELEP
Briefly, three uL of reagents (100 nM EPAC1, 250 nM RAP1B-BODIPY-GDP, 50 uM GDP) were dispensed into a 1536-well Greiner black solid-bottom medium binding assay plate. Controls and test compounds (23 nL) were transferred to the plate via a Kalypsys pin tool equipped with a 1536-pin array. The plates were centrifuged at 1,000 rpm for 15 seconds followed by 5 minute incubation at room temperature. The assay plates were read at 5 minute intervals for 30 minutes in the ViewLux plate reader using 480nm excitation and 540nm emission filters. The results were normalized to the […] positive control ATA and DMSO.
(In qHTS, concentration-response curves come from the screen itself.)
With `CCOC(=O)[C@]12CCC=C1N(Cc1cccc3ccccc13)C(=O)[C@H](CC(=O)NCc1cccc(C(F)(F)F)c1)C2`, the “activity change, negative = inhibition” value is -22.9%.
As to `O=C(C[C@H]1CC[C@H]2[C@@H](COC[C@H](O)CN2C(=O)c2ccccn2)O1)N1CCN(c2ccccc2)CC1`, the “activity change, negative = inhibition” value is 10.9%.
In the case of `CCC(C(=O)NC(C)(C)C)n1c(-c2ccccc2)nc2ccccc21` (centres undefined), the “activity change, negative = inhibition” value is -11.7%.
The same measure, in the same setting: as for `CCCNC(=O)C[C@@H]1CC[C@@H]2[C@H](COC[C@H](O)CN2C(=O)c2cc(Cl)cc(Cl)c2)O1`, the figure is -0.835%.
In the case of `CCc1c(-c2ccc(F)cc2)ncn1Cc1cccc(-c2ccccc2)c1`, the “activity change, negative = inhibition” value was -18.4%.
Same read-out and setting: as for `Cc1ccc(S(=O)(=O)N[C@H](CO)C(C)C)cc1`, the figure is -3.21%.
The same measure, in the same setting: as for `CCCCC[C@H](C)N1C[C@@H](COCc2ccccc2)Oc2cc(N3CCC[C@@H]3CO)ccc2S1(=O)=O`, the figure is 10.1%.
On the same count and under the same terms, as for `CCOC(=O)N1C(=O)C[C@](Sc2ccc(C)cc2)(C(=O)OC)[C@H]1c1ccccc1`, the figure is -13.4%.
Take `CCNC(=O)c1cc2c(c(-c3cccc(-c4cncnc4)c3)n1)[C@H](CCO)N(C(C)=O)C2`: the “activity change, negative = inhibition” value was -10.6%.
For `O=C(NCc1ccccc1)C(c1ccc(F)cc1)N1CCN(C(=O)C2CCCO2)CC1` (centres undefined), the “activity change, negative = inhibition” value was -11.6%.
The same measure, in the same setting: then `COC(=O)[C@]12CCCCC=C1N(Cc1ccccc1)C(=O)[C@H](CC(=O)NCc1ccc(C)o1)C2`, with -8.27%; and `Cc1[nH]c2ccccc2c1C(=O)c1cc([C@H](NC(=O)OC(C)(C)C)C(C)C)sc1N`, with -13.3%; and `C#CCOCCOCCOCCNc1nc(N2CCN(C(=O)[C@H](CO)n3cc([C@@H](N)C(C)C)nn3)CC2)nc(N2CCN(C(=O)[C@H](CCC(=O)O)n3cc([C@@H](N)[C@H](C)CC)nn3)CC2)n1`, with -7.4%.
Still for that read-out and setting: as for `Cc1cc2nc(-c3ccc(F)cc3)c(Cc3ccsc3)n2c(C)c1Br`, the figure is 7.15%.
On the same count and under the same terms, then `CCOC(=O)c1c(C)[nH]c(C(=O)OCC(=O)N2CCCC2=O)c1C`, with -3.83%; and `CCCCc1c(-c2ccc(Cl)cc2)ncn1CCc1ccccc1OC`, with -17.1%; and `CC(=O)C[C@@H]1OC[C@H](CO)N1S(=O)(=O)c1ccc(C)cc1`, with 9.07%.
Consider `O=C(Nc1ccc(S(=O)(=O)Nc2nccs2)cc1)c1cc(-c2ccncc2)nc2ccccc12`, for which the Potency was 79.4 µM (active).
In the case of `Cc1cccc(C)c1NC(=O)C(c1ccc(C(F)(F)F)cc1)n1c(=O)c(-c2ccco2)nc2ccccc21` (centres undefined), the “activity change, negative = inhibition” value is -14.7%.
Same read-out and setting: as for `CC(C)C[C@@H]1COc2cc(N3CCC[C@@H]3CO)ccc2S(=O)(=O)N1`, the figure is 21.2%.
On the same count and under the same terms, then `CC[C@@H]1CC2=C(C(=O)OC(C)(C)O2)[C@@H](CC)O1`, with 2.98%; and `CC1(C(=O)NCc2ccccc2)CSCC(=O)N1CCCN1CCOCC1` (centres undefined), with -14.7%; and `C[N+](C)(C)CCNC(=O)c1c[nH]c2ccccc12`, with -10.3%.
Still for that read-out and setting: then `COC(=O)[C@@]1(Sc2ccc(C)cc2)CC(=O)N(c2cccc(SC)c2)[C@@H]1c1ccccc1`, with -16%.
`COC(=O)c1ccc2c(c1)S(=O)(=O)NC2C` (centres undefined): the “activity change, negative = inhibition” value was 1.42%.
`N#Cc1c(-c2ccccc2)nc(SCc2cccc(C(F)(F)F)c2)[nH]c1=O`: the Potency was 70.8 µM (active).
On to `Cc1cccc(C)c1NC(=O)C(c1cccc2ccccc12)n1c(=O)c(-c2ccco2)nc2ccccc21` (centres undefined), for which the “activity change, negative = inhibition” value is -20.9%.
Same read-out and setting: as for `CC1(C(=O)Nc2ccc3c(c2)OCCO3)CSCC(=O)N1CCOc1ccccc1` (centres undefined), the figure is 9.55%.
`CCCCCNC(=O)C(c1ccc(OC)cc1)n1c(=O)c(-c2ccccc2)nc2ccccc21` (centres undefined): the “activity change, negative = inhibition” value is -4.26%.
Still for that read-out and setting: then `CCC(c1nnnn1-c1ccc2c(c1)OCCO2)N1CCN(c2ccc(C(F)(F)F)cn2)CC1` (centres undefined), with -0.835%.
Turning to `CCOC(=O)[C@]12CCCC=C1N(CCC1=CCCCC1)C(=O)[C@H](CC(=O)N1CCCCC1)C2`, the “activity change, negative = inhibition” value is 5.77%.
The same measure, in the same setting: as for `COC(=O)c1ccc2nc(-c3ccc(F)cc3)c(Cc3ccc(C)cc3)n2c1`, the figure is 4.03%.
On the same count and under the same terms, then `CCCCOCCCNC(=O)C[C@@H]1C[C@@]2(C(=O)OC)CCCCC=C2N(CCC2=CCCCC2)C1=O`, with -20.6%; and `CCCCC(O)C1=C[N+](=O)CC=C1` (centres undefined), with 14.4%.
